Source: PubChem BioAssay (National Center for Advancing Translational Sciences (NCATS))
Only some compounds are listed: those with a hit (about 5.3% of all), similar ones and a draw of the others.
Sfp PPTase inh: qHTS Assay for Inhibitors of Bacillus subtilis Sfp phosphopantetheinyl transferase (PPTase); Biochemical Sfp PPTase activity, qHTS; Potency, µM, usual class: inhibitors; 4'-phosphopantetheinyl transferase ffp (Bacillus subtilis), Q9F4F7; AID 1490, 2009; 3.5% of 310,000 active;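 also: the enzyme is Sfp with the accession as filed and its product quenches rhodamine fluorescence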
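Fluorescence-quenching assay with 15 nM Sfp, 5 uM rhodamine-CoA and 12.5 uM BHQ-2-labelled ybbR peptide in pH 7.6 Hepes/MgCl2 buffer. Enzyme was pre-incubated with compound for 15 min at room temperature. Rate was taken from the 30-min fluorescence change (525/598 nm).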
Tau fibril FP: qHTS for Inhibitors of Tau Fibril Formation, Fluorescence Polarization; Microtubule-associated protein tau (Homo sapiens), P10636; K18 P301L tau heparin fibrillization, Alexa594 FP, 6 h; Potency, µM (titrated, usually from 57.7 µM), hits mostly inhibitors; 0.39% of 280,000 active; AID 1468, 2008; also: nearly all actives have a fitted effect of over 55% in size
Target sequence (P10636 561-689 P618L limits assumed): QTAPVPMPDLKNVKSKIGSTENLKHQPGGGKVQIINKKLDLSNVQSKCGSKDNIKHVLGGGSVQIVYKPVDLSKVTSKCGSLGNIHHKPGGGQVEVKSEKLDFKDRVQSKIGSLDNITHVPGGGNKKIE
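Recombinant K18 P301L […], labeled with Alexa 594 at 0.24 uM over 15 uM unlabeled; heparin inducer 20 uM final; 37 C, 6 hr; FP endpoint.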
KDM4E inh: qHTS Assay for Inhibitors of Human Jumonji Domain Containing 2E (JMJD2E). JMJD2E catalytic domain, FDH-coupled NADH fluorescence (FDH is formaldehyde dehydrogenase). Potency, µM (titrated, usually from 57.1 µM), hits mostly inhibitors. Lysine-specific demethylase 4E (Homo sapiens), B2RXH2. AID 2147, 2009. 1.6% of 230,000 active; active = well fitted inhibition curve with a large enough effect, not every such curve was filed as active; inconclusive = small, poorly fitted or top-dose-only effect, or another doubt; inactive = no such curve, though single readings can be large or run the other way; also: nearly all actives have a fitted effect of over 50% in size
Target sequence (B2RXH2 1-337 limits assumed): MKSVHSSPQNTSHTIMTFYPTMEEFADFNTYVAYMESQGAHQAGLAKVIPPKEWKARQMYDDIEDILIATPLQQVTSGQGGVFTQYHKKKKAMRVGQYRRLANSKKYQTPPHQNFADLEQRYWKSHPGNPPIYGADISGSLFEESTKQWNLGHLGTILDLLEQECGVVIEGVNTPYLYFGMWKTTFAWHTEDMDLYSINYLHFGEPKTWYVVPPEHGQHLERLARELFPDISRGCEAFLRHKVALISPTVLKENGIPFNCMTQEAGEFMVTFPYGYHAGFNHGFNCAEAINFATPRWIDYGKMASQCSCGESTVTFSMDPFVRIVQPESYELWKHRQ
Coupling enz: qHTS Assay for Inhibitors of Fructose-1,6-bisphosphate Aldolase from Giardia Lamblia: Coupling assay counterscreen | coupling enzyme system counterscreen, AmpLite Red fluorescence | activity change, negative = inhibition, % at 58.2 µM, hits read low | 0.67% of 290,000 active | AID 2472, 2010; in the data active = activity change below about -30%
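Counterscreen of the coupled detection system alone, without aldolase: glyceraldehyde-3-phosphate coupling enzymes plus AmpLite Red readout. Compounds at 57.5 uM final, 10 min RT preincubation, 20 min RT reaction, fluorescence 525/598 nm.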
Tau ThT inhib: qHTS for Inhibitors of Tau Fibril Formation, Thioflavin T Binding | AID 1460, 2008 | recombinant tau K18 P301L, heparin-induced fibrillization, ThT fluorescence | 2.1% of 270,000 active | Potency, µM (highest dose often 57.4 µM), hits mostly inhibitors | Microtubule-associated protein tau (Homo sapiens), P10636; also: nearly all actives have a fitted effect of over 55% in size
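Heparin-induced fibrillization of the P301L-mutant K18 repeat-domain fragment of human tau was followed by ThT binding in quantitative high-throughput format.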
Tau fluor cs: Counterscreen qHTS for Inhibitors of Tau Fibril Formation, Fluorescence Polarization. 0.93% of 280,000 active. tau K18 P301L Alexa594 fluorescence, heparin fibrillization. Potency, µM (top dose mostly 57.7 µM); also: nearly all actives have a fitted effect of over 55% in size
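Human tau K18 P301L (15 uM unlabeled, 0.24 uM Alexa 594-labeled) in 100 mM sodium acetate pH 7 with 20 uM heparin, 6 hr at 37 C. ThT 30 uM added, 1 hr ambient; Alexa 594 FP and total fluorescence read at 555/632 nm.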
A number is an active result; - = inactive; ? = inconclusive; . = no result given; ! = repeats disagree; [ ] = dose if it differs, or a comment. Unless noted, calls follow the shape of the dose curve; as a rule, active = well fitted curve in the direction sought with a large enough effect; inconclusive = small, poorly fitted or top-dose-only effect, or another doubt; inactive = no such curve, though single readings can be large; an effect the other way counts as inactive or inconclusive.

SMILES	Sfp PPTase inh	Tau fibril FP	KDM4E inh	Coupling enz	Tau ThT inhib	Tau fluor cs
COc1ccccc1N1CCN(C(=O)c2cc(CC(C)C)on2)CC1	.	-	.	.	-	-
CC(C)N(Cc1ccccc1)S(=O)(=O)c1ccc(N2CCCCS2(=O)=O)cc1	.	-	.	.	-	-
COc1ccc(OCc2nn3c(Cn4cnc5ccccc54)nnc3s2)cc1	25µM	-	-	-	-	-
Cc1ccc(-c2nn(-c3ccccc3)cc2C2SCC(=O)N2Cc2ccccc2)o1 (centres undefined)	22µM	-	?	-	-	-
Cc1cc(C)cc(NC(=O)c2cc(S(=O)(=O)N3CCCCC3)c[nH]2)c1	.	-	.	.	-	-
Cc1cccc(C2=NN(c3ccccc3)[C@H](CO)[C@H]2c2ccc(F)cc2)c1	-	?	.	-	?	32µM[quencher]
O=C(NC(=S)Nc1ccccc1N1CCCC1)c1ccco1	31.6µM	-	-	-37.7	?	?
CC(C)(C)Nc1oc(-c2ccccc2)nc1-c1cccc2ccccc12	-	-	-	-	-	-
O=c1c(-c2ccccc2)[n+]([O-])c2ccccc2n1O	40µM	-	?	-	-	-
COc1cc(OC)c(NC(=O)CCc2nc(C3=CCN(Cc4cccc(Cl)c4)CC3)no2)cc1Cl	.	-	.	.	?	?
Cn1c(Oc2ccc(Cl)cc2)nc2c1c(=O)n(Cc1ccc(F)cc1)c(=O)n2C	.	-	.	.	-	-
Cc1ccc(-c2cc(-c3ccccc3)[nH]c(=S)c2C#N)cc1	-	-	-	-	?	-
Cc1ccc(-c2cc(-c3ccc(C)o3)nc(N)c2C#N)cc1	13µM	-	?	-	?	-
COCCn1c(=O)c(-c2cccs2)nc2cnc(OCc3ccccc3)nc21	-	.	.	-	.	.
COc1ccc(NC(=O)/C(Cl)=C(/Cl)S(=O)(=O)Cc2ccccc2)cn1	-	?	-	-	7.08µM	-
C(=N\Nc1nn[nH]n1)/c1ccccc1	45µM	-	-	-	-	-
C=C1C(=O)OC(CCCCCCCC)C1C(=O)O (centres undefined)	-	.	.	-	.	.
CCOC(=O)CCN1C(=O)[C@H]2[C@H]3[C@H](O)[C@H](O)C/C(=N/OC/C=C(\C)CCC=C(C)C)[C@H]3CC[C@@H]2C1=O	-	-[11.6 µM]	.	-	-[11.5 µM]	-[11.6 µM]
COc1ccc2[nH]cc(CCNc3nc(-c4ccoc4)nc4ccccc34)c2c1	-	?	-	-	?	32µM[quencher]
Cc1ccccc1-n1c(C)nnc1SCc1cc(=O)oc2ccc3ccccc3c12	79.4µM	-	?	-	-	-
Cc1ccc(C2CC(=O)n3nc(-c4ccc(F)cc4)nc3S2)cc1 (centres undefined)	.	-	.	.	?	-
COc1ccccc1Nc1ncc(C(=O)N2CCC(C(N)=O)CC2)c2ccccc12	-	-	-	-34	-	-
Cc1nc2c(c(SCC(=O)Nc3ccccc3C(F)(F)F)n1)CCC2	.	-	.	.	-	-
CCCN1C(=O)/C(=c2\sc3nc(=O)c(Cc4ccc(C)cc4)nn3c2=O)c2ccccc21	20µM	?	-	-	?	-
CCCCC(=O)Nc1sc(C(=O)N(CC)CC)c(C)c1C(=O)OC	12.6µM	-	-	-	?	-
SMILES	Sfp PPTase inh	Tau fibril FP	KDM4E inh	Coupling enz	Tau ThT inhib	Tau fluor cs
O=C(CSc1nc2nc(-c3cccs3)cc(C(F)(F)F)c2c(=O)[nH]1)C(F)(F)F	79µM	.	.	-	.	.
O=C(CN1C(=O)S/C(=C\C=C\c2ccccc2)C1=O)Nc1cccc(O)c1	-	?	-	-	?	15.8µM[quencher]
NCCCCCCNc1nc2c(N)ncnc2n1[C@@H]1O[C@@H]2COP(=O)(O)O[C@H]2[C@H]1O	-	.	.	-	.	.
COC(=O)NC(/C(C(=O)OC)=C(\C)NCc1ccccc1)c1ccc2ccccc2c1 (centres undefined)	-	-[11.6 µM]	.	-	?	-[11.6 µM]
COc1ccc(C2=NS(=O)(=O)N(C)C(C(=O)Nc3ccc(OC(F)(F)F)cc3)=C2)cc1	.	?	.	.	-	-
CCCCn1c(=O)c2[nH]c(C34CC5CC(CC3C5)C4)nc2n(CCCO)c1=O	-	?	.	-	-	-
CCC(c1nnnn1CCc1ccccc1)N(Cc1ccco1)Cc1cc2cccc(C)c2[nH]c1=O (centres undefined)	-	-	-	-	?	-
COc1cc(NC(=O)c2ccco2)c(OC)cc1NC(=O)Nc1ccc(Cl)cc1	-	-	-	-	?	8.9µM[quencher]
NC(=O)CN1C(=O)C2CCCCN2C(=O)c2ccccc21 (centres undefined)	-	-	-	-	-	-
CCCCC(C(=O)N/N=C/c1ccccn1)C(=O)N/N=C/c1ccccn1	35.5µM	-	-	-	-	-
Cc1ccc(C)c(Nc2cc(C(=O)NCCCN(C)C3CCCCC3)c3ccccc3n2)c1	.	-	.	.	?	?
COC(=O)c1cc(Nc2nc3ccccc3nc2NS(=O)(=O)c2ccc(C)cc2)ccc1Cl	.	-	.	.	?	?
N#CC(C#N)=Cc1ccc(OC(=O)c2ccccn2)cc1	44.7µM	-	17.8µM	-	?	-
COc1cc(NCCCC(C)N)c2ncccc2c1 (centres undefined)	56µM	?	?	-58	25µM	?
CC(C)N1CCc2c(sc(NC(=S)NC(=O)c3ccccc3)c2C#N)C1	40µM	-	-	-39	?	?
Cc1ccc(CNC(=O)CCCOc2cc(=O)n(C)c3ccccc23)o1	22µM	-	-	-	-	-
O=C(Cc1ccc(Cl)cc1Cl)Nc1cccc(S(=O)(=O)Nc2ccccc2F)c1	8.91µM	28.2µM	-	-	?	-
COc1cccc(C(=O)NC2CC3CCCC(C2)N3CC(=O)Nc2ccccc2)c1 (centres undefined)	-	-	?	-35.7	?	-
COc1ccc(/C=C2/SC(c3ccc(C)cc3)=NC2=O)cc1OC	31.6µM	?	-	-	14.1µM	?
O=C(NCc1ccccc1Cl)C1CCN(C(=O)N2CCOc3ccccc32)CC1	.	-	.	.	-	-
COC(=O)C1=C(C(=O)OC)[C@@H]2N(C)c3ccccc3[C@@]23C[C@@H](CO)N(C(=O)c2cc(C)oc2C)C3=N1	-	-[11.6 µM]	-[11.4 µM]	-	-[11.5 µM]	-[11.6 µM]
CC(C)(C)c1ccc(S(=O)(=O)/N=C2\C=C(NS(=O)(=O)c3ccccc3)C(=O)c3ccccc32)cc1	-	.	.	-34.6	.	.
O=C(/C=C/c1ccco1)Nc1sc2c(c1C(=O)O)CCC2	50µM	-	-	-	?	-
C(=N\Nc1ncnc2ccccc12)/c1ccccc1	-	-	-	-	?	-
O=c1c2c([N+](=O)[O-])cc([N+](=O)[O-])cc2sn1Cc1ccccc1	2.24µM	.	.	-	.	.
CC(NCCC(c1ccccc1)c1ccccc1)c1ccccc1 (centres undefined)	25µM!	-	-	-	-	-
Cc1ccnc(SCc2ccc([N+](=O)[O-])cc2)n1	-	-	-	-	-	-
Cc1ccc(CNC(=O)CCS(=O)(=O)c2ccc(Br)s2)o1	39.8µM	-	-	-	-	-
COc1cc([N+](=O)[O-])cc(/C=N\NC(=O)C2COc3ccccc3O2)c1O (centres undefined)	-	-	?	-	10µM	-
